Laboratory results reported in PubChem BioAssay (NCATS).

Target: Glucocorticoid receptor (Homo sapiens) (UniProt P04150)
Experiment: GR-GFP Redistribution (AID 450)
Conditions: U2OS GR-GFP nuclear translocation, laser cytometry, 2 h; series mostly up to 20.6 µM;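 active = compounds whose dose series gives a full or clear partial fitted curve of increased nuclear translocation; inconclusive = weak partial curve or effect only at the top dose; inactive = no dose-dependent translocation response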
Potency is read from the fitted curve at half-maximal effect.

Glucocorticoid receptor (Homo sapiens), sequence (P04150 whole entry, looked up): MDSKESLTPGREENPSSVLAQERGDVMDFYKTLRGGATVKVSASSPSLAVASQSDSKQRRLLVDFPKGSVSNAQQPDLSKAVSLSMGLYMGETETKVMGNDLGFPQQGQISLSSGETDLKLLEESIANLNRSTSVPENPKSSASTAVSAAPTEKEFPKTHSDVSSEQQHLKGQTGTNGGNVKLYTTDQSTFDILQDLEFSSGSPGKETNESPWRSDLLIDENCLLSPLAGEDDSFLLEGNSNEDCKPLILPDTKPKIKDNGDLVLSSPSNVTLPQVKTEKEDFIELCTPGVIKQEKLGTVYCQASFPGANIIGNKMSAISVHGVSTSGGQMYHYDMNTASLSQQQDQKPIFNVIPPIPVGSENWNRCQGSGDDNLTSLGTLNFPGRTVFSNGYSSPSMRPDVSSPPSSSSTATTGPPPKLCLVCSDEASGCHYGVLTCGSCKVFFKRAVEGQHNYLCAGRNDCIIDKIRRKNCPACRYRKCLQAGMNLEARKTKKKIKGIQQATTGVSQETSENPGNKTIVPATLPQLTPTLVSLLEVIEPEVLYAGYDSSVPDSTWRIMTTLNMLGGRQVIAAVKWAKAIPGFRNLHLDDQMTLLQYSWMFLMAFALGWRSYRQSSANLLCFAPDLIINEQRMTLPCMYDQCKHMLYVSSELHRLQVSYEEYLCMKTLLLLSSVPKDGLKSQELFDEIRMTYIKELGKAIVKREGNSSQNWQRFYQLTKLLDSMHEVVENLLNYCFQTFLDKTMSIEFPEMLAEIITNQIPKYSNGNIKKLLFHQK

Potency, inactive:
O=C(Nc1ccccn1)c1ccc(=O)[nH]n1 > 20.6 µM, CCCCOc1ccccc1/C=c1/sc2nc(-c3oc4ccccc4c3C)nn2c1=O > 20.6 µM, COc1cccc(-c2nn3c(-c4ccco4)nnc3s2)c1 > 20.6 µM, Cc1cc(/C=N/n2cnnc2)c(C)n1-c1ccc2c(c1)OCO2 > 20.6 µM, Cc1nc(SC2C=CS(=O)(=O)C2)n[nH]1 (stereo not given) > 20.6 µM, COC(=O)CNc1nc(-c2cccnc2)nc2ccccc12 > 20.6 µM, O=C1C=C(O)CC(c2cccs2)C1 (stereo not given) > 20.6 µM, COc1ccc2[nH]c(C)c(C(=O)CN3CCOCC3)c2c1 > 20.6 µM, O=C(O)CCCC(=O)N1CCN(C(c2ccccc2)c2ccccc2)CC1 > 20.6 µM, COc1ccc(C=NCCC2(O)CC(C)N(C)CC2C)cc1 (stereo not given) > 20.6 µM, Cc1c(=O)n(OCc2c(F)cccc2F)c2ccccc2[n+]1[O-] > 20.6 µM, COc1ccc(-c2onc(C)c2-c2ccccc2)c(O)c1 > 20.6 µM, O=C(O)c1ccc(COc2c(F)c(F)c(F)c(F)c2F)o1 > 20.6 µM, O=C(O)C(O)c1ccco1 (stereo not given) > 20.6 µM, CCCCOc1ccc(-c2nnc(N)s2)cc1 > 20.6 µM, COC(=O)CSCC(=O)Nc1cc2c(cc1C(C)=O)OCO2 > 20.6 µM, Cc1nnc2n(-c3ccccc3)c(=O)c3c4c(sc3n12)CCCC4 > 20.6 µM, Cc1cccc2c1NC(C)CC2C (stereo not given) > 20.6 µM, COc1cccc(C2CC(c3ccccc3Cl)n3nc(N)nc3N2)c1 (stereo not given) > 20.6 µM, C=CCOc1nc2c(c(=O)n(Cc3ccc(Cl)c(Cl)c3)c(=O)n2C)n1C > 20.6 µM, Cc1ccc2c(c1)C(CCN)C(=O)N2Cc1ccccc1 (stereo not given) > 20.6 µM, CC1(C)Cc2c(C#N)c(N3CCN(C(=O)c4ccccc4)CC3)nc(-c3ccco3)c2CS1 > 20.6 µM, CC1(C)Cc2c(C#N)c(NCCN3CCOCC3)nc(-c3ccco3)c2CO1 > 20.6 µM, Cc1ccc(N(Cc2cc3ccccc3[nH]c2=O)C(=O)c2ccco2)c(C)c1 > 20.6 µM, COc1ccc2nc(SCC(=O)O)nc(C)c2c1 > 20.6 µM, Cc1ccc(-n2nc3cc(Cl)c(NC(=O)c4ccco4)cc3n2)cc1 > 20.6 µM, CC(C)(C)C1=Nn2c(nnc2C2CCCCC2)SC1 > 20.6 µM, CCN(CC)CCN1C(=O)C(=O)/C(=C(/O)c2c(C)[nH]c(C(=O)OC)c2C)C1c1ccccc1 (stereo not given) > 20.6 µM, CCOC(=O)C(Oc1ccc(=O)[nH]n1)C(C)=O (stereo not given) > 20.6 µM, COc1cc(C2C(C#N)=C(N)Oc3cc(C)n(CCN4CCOCC4)c(=O)c32)cc(OC)c1OC (stereo not given) > 20.6 µM, CCOC(=O)C1/C(=N\O)CC(C)(O)C(C(=O)OCC)C1c1ccc(N(C)C)cc1 (stereo not given) > 20.6 µM, Nc1ccc(Cl)cc1/C(=N/O)c1ccccc1 > 20.6 µM, COCCN(CCOC)C(=O)C12CCC(C)(C(=O)C1)C2(C)C (stereo not given) > 20.6 µM, Oc1ccc2ccccc2c1C=NC12CN3CCN(CN(C3)C1)C2 > 20.6 µM, N#Cc1nc(-c2cccs2)oc1NCCc1ccccc1 > 20.6 µM, O=C(O)CC(C(=O)OCCOc1ccccc1)N1CCOCC1 (stereo not given) > 20.6 µM, COc1ccccc1C(=O)Nc1cc(Cl)ccc1O > 20.6 µM, CCOP(=O)(c1ccccc1)c1nc(-c2ccc(F)cc2)oc1N1CCCCC1 (stereo not given) > 20.6 µM, CN(C)C(CN1C(=O)C2CC=CCC2C1=O)c1cn(C)c2ccccc12 (stereo not given) > 20.6 µM, COc1cccc2c(=O)c(SC(F)(F)C(F)C(F)(F)F)c(C)[nH]c12 (stereo not given) > 20.6 µM
